In all, about 290,000 compounds went through this assay and about 27,000 (9.3%) were called active. What follows is part of a selection rich in actives, with near analogues and random picks from the rest. A number with no mark means an inactive call. Rule as the data show it: active = inhibition mostly above about 28% (no sharp cut-off); inactive = mostly below about 43%.

The experiment can be described thus: A qHTS for Small Molecule Inhibitors of Shiga Toxin. Also: 0% is about no effect. The settings on record: Vero cells, Shiga toxin protein synthesis inhibition reporter; at 38.7 µM, hits give high values.
For `CCn1c(=O)c2ccccc2n(CC(=O)N2CCCc3ccccc32)c1=O`, the inhibition (commonly the drop in the measured response relative to a control, in per cent) is -12.6%.

In the case of `CCOC(=O)C1(Cc2cccc(OC)c2)CCCN(C(=O)CCSC)C1` (stereo unspecified), the inhibition was 81.2% (active).

For the compound `O=C1c2ccccc2C(=O)c2c1cccc2N1CCN(CCO)CC1`, the inhibition is 75.3% (active).

Regarding `COc1ccc(-n2cnc3cc(C(=O)NC4CCCC4)ccc32)cc1`, the inhibition is -10.6%.

Consider `Cc1nc(-c2ccc(Cl)cc2)sc1C(=O)NN`, for which the inhibition is -18.4%.

With `COc1cccc(NC(=O)C/C(C)=N/NC(=O)C2CCCCC2)c1`, the inhibition is 5.94%.

On to `Cc1nn(CC(=O)Nc2ccc(F)cc2)c(=O)c2ccccc12`, for which the inhibition is -1.35%.

In the case of `CCS(=O)(=O)c1ccc2oc(SCC(=O)N3c4ccccc4CC3C)nc2c1` (stereo unspecified), the inhibition is -14.6%.

`CCCCSc1nc2ccccc2[nH]1`: the inhibition was 79.8% (active).

As to `O=C(CCCCCn1c(=S)[nH]c2cc3c(cc2c1=O)OCO3)N1CCN(c2ccc(F)cc2)CC1`, the inhibition was -1.92%.

For the compound `O=C(/C=C/c1cnc2ccccc2n1)NC1CCCCCC1`, the inhibition was 112% (active).

With `N/C(Cc1ccc([N+](=O)[O-])cc1)=N\OC(=O)COc1ccc2ccccc2c1`, the inhibition is 12.2%.

As for `C[C@H](NC(=O)C1CCN(S(=O)(=O)c2ccccc2)CC1)C(=O)NCc1ccccc1`, the inhibition was -3.31%.

Consider `CCNc1c(NS(=O)(=O)c2ccc(C3CCCCC3)cc2)c(=O)oc2ccccc12`, for which the inhibition was -11.4%.

With `Cc1cc2c(=O)n(CC(=O)NCC(=O)Nc3ccc(C(C)C)cc3)cnc2s1`, the inhibition is -9.56%.

Consider `Cc1ccc(C(=O)N/C(=C\c2ccc(F)cc2)C(=O)NCCN2CCOCC2)cc1`, for which the inhibition was -6.91%.

Regarding `c1ccc(-c2cn3c(n2)CCc2ccc4cccnc4c2-3)cc1`, the inhibition was -6.84%.

Regarding `CCOC(=O)c1cccc(NC(=O)CN2C(=O)C3CC=CCC3C2=O)c1` (stereo unspecified), the inhibition is -2.13%.

`Cc1cccc(NC(=S)N2CCCC(c3nc4ccccc4[nH]3)C2)c1` (stereo unspecified): the inhibition is -11.2%.

Regarding `O=c1c(-c2ccccc2)coc2cc(O)ccc12`, the inhibition was 93% (active).

Regarding `Cc1nn(Cc2ccc(Cl)cc2)c(Cl)c1/C=N/NC(=O)CNc1ccccc1F`, the inhibition is -6.45%.

In the case of `CCOC(=O)c1ccccc1NC(=O)CC1Nc2ccccc2NC1=O` (stereo unspecified), the inhibition is -1.95%.

Take `O=C(/C=C/c1ccc(Cl)cc1)Nc1ccc(Br)cn1`: the inhibition is 34.5%.

On to `Cc1cccc(NC(=O)c2ccc3c(=O)n(CC4CCCO4)c(=S)[nH]c3c2)c1` (stereo unspecified), for which the inhibition is -1%.

As to `COc1ccc(NC(=O)CSc2ccc(-c3ccco3)nn2)c(OC)c1`, the inhibition was -11.2%.

On to `O=C(N/N=C\c1ccc(Br)cc1)c1ccc(Cn2cccn2)o1`, for which the inhibition was 26.8%.

For `COc1cc(OC)cc(C(=O)NCCSCc2ccc(Cl)cc2)c1`, the inhibition is -9.78%.

Consider `CCSc1nsc(NC(=O)Nc2ccccc2OC)n1`, for which the inhibition is 27.4% (active).

As for `COc1ccc2c(Cl)c(C(=O)NCc3ccco3)sc2c1`, the inhibition is 93.2% (active).

Regarding `O=C(Nc1ccccc1C(=O)N1CCCCCC1)c1ccccc1Cl`, the inhibition is -4.45%.

For `CC(C)c1c(C(=O)N/N=C/c2ccccc2C(=O)O)nnn1-c1nonc1N`, the inhibition was 0.546%.

With `COc1cccc(NC(=O)CN(C)C(=O)c2ccccc2CCc2ccccc2)c1`, the inhibition is 16.1%.

`COCCOC(=O)c1[nH]c2c(c1C)C(=O)CC(c1ccc(OC)cc1)C2` (stereo unspecified): the inhibition is 13.2%.

On to `COc1cc2ccccc2cc1C(=O)Nc1ccccc1C`, for which the inhibition was 32.5% (active).

For `Cc1c(C(=O)N/N=C/c2ccccc2)[nH]c2c([N+](=O)[O-])cccc12`, the inhibition is -9.32%.

With `CN(C)S(=O)(=O)c1cccc(NC(=S)NCc2ccc3c(c2)OCO3)c1`, the inhibition is -10.4%.

In the case of `O=C(CNC(=O)c1ccco1)OCC(=O)c1ccccc1`, the inhibition was 46.8%.

Regarding `O=C(NCCc1ccccc1)c1ccc2c(c1)N(Cc1ccccc1)CCS2`, the inhibition was 59.8% (active).

With `CCOc1ccc(NC(=O)Nc2cc(C)on2)cc1`, the inhibition is 91.1% (active).

For the compound `CCN(C(=O)COC(=O)c1cc(NS(=O)(=O)c2ccc(Cl)c([N+](=O)[O-])c2)ccc1O)C1CCCCC1`, the inhibition is -7.83%.

Consider `NC(=NC(=O)c1ccccc1)N1CCOCC1`, for which the inhibition is -9.05%.

With `COc1ccccc1C(=O)Nc1ccnn1C1CCN(C(=O)C(C)(C)C)CC1`, the inhibition was 20.1%.

As to `COc1ccccc1S(=O)(=O)c1c(C)cc(C)[nH]c1=O`, the inhibition is -2.84%.

On to `CCC(CC)NC(=O)CSc1nnc(-c2c[nH]c3ccccc23)o1`, for which the inhibition is -14.4%.

On to `O=C(Nc1cccc(NC(=O)c2ccccc2[N+](=O)[O-])c1)c1ccccc1Cl`, for which the inhibition is 30.9%.

In the case of `O=C(NC1CCCC1)C(c1ccco1)N(C(=O)c1ccco1)c1ccc(F)cc1` (stereo unspecified), the inhibition was 8.42%.

With `CS(=O)(=O)c1ccc(-c2nnn(CC(=O)Nc3ccc4c(c3)OCCO4)n2)cc1`, the inhibition is 20.6%.

`COC(=O)Cc1ccc(N(Cc2ccccc2F)S(=O)(=O)c2ccc(Br)cc2)cc1`: the inhibition is 9.28%.

For `COc1ccc2c(c1)CCc1c(C(=O)N3CCc4ccccc4C3)noc1-2`, the inhibition is 26.1%.

Take `COc1cccc(CNS(=O)(=O)c2ccc3c(c2)CC(C)N3C(C)=O)c1` (stereo unspecified): the inhibition is -5.4%.

For `Cc1ccc(S(=O)(=O)N2CCN(c3ccccc3)CC2)cc1C`, the inhibition is -9.21%.

Regarding `CC(C)(C)n1nc2c(c1NC(=O)c1cc3ccccc3o1)CSC2`, the inhibition is -8.8%.

For the compound `COc1ccc(CNC(=O)C(c2ccc(O)cc2)N(Cc2ccco2)C(=O)c2snc(C(N)=O)c2N)cc1` (stereo unspecified), the inhibition is -11.7%.

For `Cc1cc(C)c(S(=O)(=O)Nc2c(C)n(C)n(-c3ccccc3)c2=O)cc1[N+](=O)[O-]`, the inhibition was -11.7%.

Consider `Cc1ccc(OCC(=O)Nc2ccc(-c3nnc(-c4ccco4)o3)cc2)cc1`, for which the inhibition was 22.1% (active).

For `CCCCCOc1ccc(CSC2=NCCN2)cc1[N+](=O)[O-]`, the inhibition is 63.7% (active).

Consider `O=C(COC(=O)CNC(=O)c1ccccc1F)NCC(F)(F)F`, for which the inhibition is 16.2%.

Regarding `CCc1ccc2c(c1)C1(NN=C(c3ccccc3)S1)C(=O)N2` (stereo unspecified), the inhibition was 105% (active).

In the case of `COC(=O)C1=CN(c2ccc(F)c(F)c2)C=C(C(=O)OC)C1c1ccc([N+](=O)[O-])cc1`, the inhibition is 3.77%.

For `O=C(CCc1ccccc1)NNc1ccc(F)cc1`, the inhibition was -4.35%.

As to `c1ccc2sc(C3CCCNC3)nc2c1` (stereo unspecified), the inhibition is 69.9% (active).

Consider `COc1ccc2c(c1)C(c1cccs1)=NNC(c1cccnc1)=N2`, for which the inhibition was 39.6%.

Take `COc1ccc(N2CCN(C(=O)Cn3cnc4sc(C)c(S(=O)(=O)N5CCOCC5)c4c3=O)CC2)cc1`: the inhibition is -21.2%.

Turning to `C/C(=N\NC(=O)CNC(=O)C(c1ccccc1)c1ccccc1)c1ccc(C)cc1`, the inhibition is -1.4%.

`COCCCNC(=O)c1ccc2c(c1)ncn2-c1ccccc1OC`: the inhibition is 41.9%.

Turning to `COc1ccc(CCNC(=O)CN2C(=O)CCSc3ccccc32)c(OC)c1`, the inhibition is -7.21%.

`O=C(Nc1nc2c(F)cc(F)cc2s1)C1COc2ccccc2O1` (stereo unspecified): the inhibition is 71.8% (active).

As to `OC(CNCC1CCCO1)Cn1c2ccc(Br)cc2c2cc(Br)ccc21` (stereo unspecified), the inhibition is -17.6%.

Regarding `CN(C)S(=O)(=O)c1cccc(C(=O)OCC(=O)N2CCCC2=O)c1`, the inhibition is -2.45%.

In the case of `C=CCNc1ncnc2ccc(Br)cc12`, the inhibition is -28.8%.

For `O=C(NCC(=O)N(c1ccccc1)C(C(=O)NCC1CCCO1)c1ccccc1)c1cccs1` (stereo unspecified), the inhibition is -3.3%.

As to `COc1ccccc1CC(=O)Nc1ccc([N+](=O)[O-])cc1OC`, the inhibition was 2.24%.

Consider `c1n[nH]c(NCc2ccc3c(c2)OCO3)n1`, for which the inhibition is -23.7%.

As for `COc1ccc(C[C@H](C(=O)O)N2C(=O)c3ccc(C(=O)O)cc3C2=O)cc1`, the inhibition is 2.25%.

Regarding `CN(c1ccc(O)cc1)c1nc(-c2cccnc2)cs1`, the inhibition is 64.4% (active).

Regarding `CSCCC(NC(=O)c1ccc(Cl)cc1Cl)C(=O)NNC(=O)c1csc(N2CCOCC2)n1` (stereo unspecified), the inhibition was 23.2%.

Regarding `CSCc1cc(N2CCOCC2)nc(SCc2ccc(Cl)cc2Cl)n1`, the inhibition is 30.9% (active).

In the case of `CCc1ccc(OC(C)C(=O)Nc2ccc(S(=O)(=O)Nc3cc(C)on3)cc2)cc1` (stereo unspecified), the inhibition is -9.78%.

As to `CCSCc1nc(N)nc(NCCc2ccccc2)n1`, the inhibition is 15.6%.

`CCN(c1ccccc1)S(=O)(=O)c1cc2c(cc1C)n(C)c(=O)c(=O)n2C`: the inhibition is 10.4%.

For `Cc1ccc(CC(=O)Nc2cccc(C#N)c2)cc1`, the inhibition is 25.6%.

For the compound `Cc1ccc(NC(=O)c2cccnc2C(=O)Nc2ccc(C)cc2)cc1`, the inhibition was 20.9%.

For `CC(C)(C)OC(=O)N/N=C/c1ccc(C(=O)O)cc1`, the inhibition was 51.6% (active).

Regarding `Oc1ccc(Br)cc1/C=N/Nc1ccccn1`, the inhibition is 66.3% (active).

On to `CC1(c2ccc3ccccc3c2)NC(=O)NC1=O` (stereo unspecified), for which the inhibition is 9.07%.

Regarding `COc1ccc(C)cc1Nc1nc(C)nc2c1oc1ccccc12`, the inhibition is 2.95%.

As to `O=C(NCc1csc(-c2cccs2)n1)C1CC1`, the inhibition was 68.5% (active).

Consider `O=C1CSC(=S)N1c1ccc(O)cc1`, for which the inhibition is -10.4%.

As for `CC(=O)n1c(C=Nc2ccccc2)c(O)c2ccccc21`, the inhibition is 49.2% (active).

Regarding `CC1CCC(NC(=O)C2c3ccccc3C(=O)N2Cc2ccc3c(c2)OCO3)CC1` (stereo unspecified), the inhibition is 15.2%.

For `O=C(N/N=C/c1ccccn1)c1ccc(S(=O)(=O)N2CCCCCC2)cc1`, the inhibition was 184% (active).

Regarding `Cc1csc(Nc2ccc(Cl)cc2)[n+]1-c1ccc(Cl)cc1`, the inhibition was 19.3%.

`Cc1cc(C)nc(NC(=O)C(C)N2C(=O)c3ccccc3C2=O)n1` (stereo unspecified): the inhibition is -5.77%.

In the case of `CCOC(=O)CNc1nc(Cl)nc(Nc2ccc(OC)cc2OC)n1`, the inhibition is 26.8%.

As to `O=S(=O)(/C=C/c1ccccc1)N1CCNCC1`, the inhibition was -7.81%.

As to `CC(C)Cn1cnc2c1c(=O)n(CC(=O)NN)c(=O)n2Cc1ccccc1`, the inhibition was -7.02%.

Turning to `COc1cc(NC(=O)CN2C(=O)NC(C)(c3ccc(OC(F)F)cc3)C2=O)cc(OC)c1OC` (stereo unspecified), the inhibition was -3.05%.

Regarding `Cc1ccc2c(c1)N(CC(=O)N1CCCC(C)C1)C(=O)CO2` (stereo unspecified), the inhibition is 2.65%.

Consider `COc1cccc(CSc2nc3nc(C)cc(C)n3n2)c1`, for which the inhibition was -3.55%.

With `CC(=O)N1c2ccc(S(=O)(=O)N3CCC(C(=O)NCc4ccc(F)cc4)CC3)cc2CC1C` (stereo unspecified), the inhibition is -3.9%.

`Cc1ccc(-n2c(-c3ccc(Cl)cc3)n[nH]c2=S)cc1`: the inhibition was 4%.

These data come from PubChem BioAssay AID2315 (National Center for Advancing Translational Sciences (NCATS), 2010).
